Screening data (PubChem BioAssay)
NCOA2 inhibitor: inhibits human steroid receptor coactivator 2; actives 0.17% (n = 370,000); HEK293 GAL4-SRC2 luciferase reporter, luminescence; inhibition, % at 9 µM;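 active = inhibition above the mean inhibition of all tested compounds plus 3 SD, set per campaign, cut at about 52% in these data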;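 note: 0% = DMSO treated cells and 100% = cells given Gossypol at 36 µM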
SRC1 inh: inhibitors of human steroid receptor coactivator 1 (SRC1) | inhibition, % at 3.6 µM | HEK293 GAL4-SRC1 luciferase reporter, luminescence | actives 0.12% (n = 360,000) | Q15788;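 active = inhibition above the campaign mean plus 3 SD, with each screening campaign given its own cutoff, cut at about 60% in these data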;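 note: 0% = DMSO treated cells and 100% = gossypol at 36 µM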
SRC3 inh: inhibitors of human steroid receptor coactivator 3 (SRC3); AID 588352; Q9Y6Q9; inhibition, % at 3.6 µM; HEK293 GAL4-SRC3 luciferase reporter, luminescence; actives 0.17% (n = 360,000);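 active = inhibition above a per-campaign cutoff, the mean of all compounds plus 3 SD, cut at about 60% in these data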;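 note: 0% = DMSO-treated cells and 100% = gossypol-treated cells at 36 µM; higher means less SRC3-driven luciferase light from the GAL4 reporter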
Target sequence (Q9Y6Q9 whole entry, looked up, the tested form may be a part): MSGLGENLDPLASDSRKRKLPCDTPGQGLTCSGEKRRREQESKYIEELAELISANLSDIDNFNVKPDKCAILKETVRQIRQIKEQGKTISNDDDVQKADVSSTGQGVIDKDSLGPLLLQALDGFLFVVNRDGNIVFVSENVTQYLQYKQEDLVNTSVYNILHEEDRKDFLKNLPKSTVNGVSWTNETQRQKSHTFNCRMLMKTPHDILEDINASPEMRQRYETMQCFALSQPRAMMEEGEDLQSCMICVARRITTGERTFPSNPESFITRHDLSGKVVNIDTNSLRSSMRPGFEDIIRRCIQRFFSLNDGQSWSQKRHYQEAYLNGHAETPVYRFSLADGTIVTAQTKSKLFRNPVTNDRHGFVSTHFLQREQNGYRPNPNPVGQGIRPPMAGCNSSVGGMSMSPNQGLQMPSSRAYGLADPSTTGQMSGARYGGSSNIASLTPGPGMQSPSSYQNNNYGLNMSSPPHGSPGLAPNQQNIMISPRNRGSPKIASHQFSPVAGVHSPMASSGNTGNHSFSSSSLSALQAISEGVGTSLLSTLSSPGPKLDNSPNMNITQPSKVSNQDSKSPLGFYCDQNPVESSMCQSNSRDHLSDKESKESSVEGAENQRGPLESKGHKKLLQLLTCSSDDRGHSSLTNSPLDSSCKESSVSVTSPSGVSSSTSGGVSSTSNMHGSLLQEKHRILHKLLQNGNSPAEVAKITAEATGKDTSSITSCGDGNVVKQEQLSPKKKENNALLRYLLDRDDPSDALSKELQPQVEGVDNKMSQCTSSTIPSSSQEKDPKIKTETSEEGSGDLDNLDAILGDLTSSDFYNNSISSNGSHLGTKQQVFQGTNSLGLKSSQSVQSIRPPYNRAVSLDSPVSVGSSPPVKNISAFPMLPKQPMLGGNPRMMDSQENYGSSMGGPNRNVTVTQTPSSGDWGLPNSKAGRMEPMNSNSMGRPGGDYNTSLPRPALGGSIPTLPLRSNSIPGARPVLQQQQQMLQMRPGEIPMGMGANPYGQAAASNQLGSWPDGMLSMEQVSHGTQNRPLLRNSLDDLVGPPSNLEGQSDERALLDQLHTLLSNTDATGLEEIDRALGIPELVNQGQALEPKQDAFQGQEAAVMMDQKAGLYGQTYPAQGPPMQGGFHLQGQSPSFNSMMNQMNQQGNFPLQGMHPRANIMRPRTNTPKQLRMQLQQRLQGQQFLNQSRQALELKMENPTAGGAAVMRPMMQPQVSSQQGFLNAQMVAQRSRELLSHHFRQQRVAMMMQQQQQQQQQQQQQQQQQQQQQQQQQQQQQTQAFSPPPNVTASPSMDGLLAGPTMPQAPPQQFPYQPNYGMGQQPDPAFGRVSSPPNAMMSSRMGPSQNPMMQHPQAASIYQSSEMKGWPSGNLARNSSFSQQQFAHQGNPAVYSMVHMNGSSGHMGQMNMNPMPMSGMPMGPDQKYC
NR2F2 inh: inhibitors of human COUP-TFII (NR2F2); HEK293T NGFI-A luciferase reporter, luminescence; inhibition, % at 8.6 µM; actives 0.7% (n = 370,000);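 active = inhibition above a per-plate cutoff, mean inhibition of test wells between control levels plus 3 SD, cut at about 38% in these data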;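 note: cells cotransfected with COUP-TFII expression vector driving the NGFI-A reporter; 0% = median of COUP-TF2 test wells and 100% = reporter-only cells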
GalR3 antagonist: blocks the human galanin receptor 3 | AID 651719 | actives 0.44% (n = 360,000) | inhibition, % at 3 µM | O60755 | HEK293 GalR3-CNG cAMP membrane potential fluorescence; galR3 body fused to GalR1 C-terminus;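 active = inhibition above the screen-wide average plus 3 SD, cut at about 13% in these data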;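 note: forskolin and galanin both at EC90 stimulate the cells; cAMP rise reported by CNG channel membrane potential dye signal; 0% = forskolin plus galanin with DMSO and 100% = forskolin alone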
LRH-1 inv ag: suppresses constitutive activity of human LRH-1; HEK293T StAR-luciferase reporter, LRH-1 transfected, 24 h; inhibition, % at 3.6 µM; actives 0.13% (n = 360,000); AID 602396;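 active = inhibition above the mean inhibition of all tested compounds plus 3 SD, cut at about 73% in these data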;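 note: 0% = DMSO wells and 100% = reporter-only cells lacking LRH-1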
VP16 Luc counter: counter-screen for COUP-TFII antagonists: inhibitors of VP16 | shares compounds with NR2F2 inh | HEK293 Gal4-VP16 luciferase reporter, luminescence | inhibition, % at 8.5 µM | actives 25% (n = 2,500); in the data active = inhibition above about 13%
NR2F2 inh conf: COUP-TFII (NR2F2) inhibition, confirmation assay. shares compounds with NR2F2 inh. HEK293 NGFI-A luciferase reporter, luminescence. inhibition, % at 8.5 µM. actives 45% (n = 2,500);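 active = mean inhibition over three repeats above a set limit taken from the earlier primary screen, cut at about 38% in these data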;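 note: 100% = cells given the luciferase reporter alone without the COUP-TF2 vector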
Numbers without * were called inactive; / = no result given. A selection: hits, their analogues and other compounds. The true share with any hit is near 1.1%.

SMILES | NCOA2 inhibitor | SRC1 inh | SRC3 inh | NR2F2 inh | GalR3 antagonist | LRH-1 inv ag | VP16 Luc counter | NR2F2 inh conf
Cc1cc(N2CCN(C/C=C/c3ccccc3)CC2)n2ncnc2n1 | -22 | -2 | 24 | 40* | -2 | 21 | -4 | 15
CC(C)c1ccc(CC(=O)N2CCC2(C)C(=O)NCC(C)(C)C)cc1 (stereo unspecified) | 19 | 7 | 1 | 3 | -7 | 11 | / | /
O=C(Nc1cccc(S(=O)(=O)NC2=NCCCCC2)c1)c1ccc(Cl)cc1 | 16 | -5 | 7 | 43* | -5 | 24 | -7 | 10
CN(Cc1cn(CC2CCCCC2)nn1)S(=O)(=O)c1ccccc1Br | 7 | / | / | 7 | / | / | / | /
COCC(=O)OC1CCn2c1nc1c2C(=O)C(C)=C(NC(C)=O)C1=O (stereo unspecified) | 73* | 90* | 88* | 72* | -6 | 96* | 50* | 74*
Cc1ccc(/C=N/Nc2ccc(C(=O)O)cc2)s1 | 40 | -15 | 15 | 41* | 8 | -16 | -84 | 9
CCc1ccc(-c2cn3nc(C)c(C)nc3n2)cc1 | 59* | -30 | -20 | 47* | -2 | -52 | -42 | -13
CC(=O)c1ccc2c(c1)N(Cc1ccccc1Cl)C(=O)C(C)S2 (stereo unspecified) | 27 | 7 | -19 | 84* | -7 | 39 | 4 | 9
C=CCN1C(=O)S/C(=C/c2ccc(Sc3nc4ccccc4[nH]3)o2)C1=O | 10 | 3 | 17 | 46* | -5 | 14 | -12 | 11
O=C(C(=O)N1CCN(S(=O)(=O)c2cccc3ccccc23)CC1)c1cccc(C(F)(F)F)c1 | 18 | / | / | 1 | -8 | / | / | /
OC(CNc1ncnc2sccc12)c1ccccc1 (stereo unspecified) | -17 | -55 | -52 | 40* | 5 | -57 | -150 | -35
COc1ccc(-c2cc(-c3nnc(SCC(=O)NC4CCCCC4)n3N)[nH]n2)cc1 | -52 | / | / | -9 | / | / | / | /
O=S(=O)(CC1NCc2cc(F)ccc21)NCc1ccc(F)cc1 (stereo unspecified) | 8 | / | / | -7 | / | / | / | /
CN(Cc1ccccc1)C(=O)c1ccc(NC(=O)Cc2cccc(NC(=O)C3CCCN(C(=O)CCc4ccccc4)C3)c2)cc1 (stereo unspecified) | 10 | 8 | 3 | 44* | -5 | 7 | 2 | 23
COc1ccc(OC)c(CN2C(=O)CSCCC2(C)c2nnnn2C2CCCC2)c1 (stereo unspecified) | 2 | / | / | 1 | / | / | / | /
FC(F)(F)c1nc(-c2ccncc2)ncc1-c1nnnn1-c1ccccc1 | -14 | 4 | 7 | 9 | -2 | 1 | / | /
CC1C/C(=C/c2ccncc2)C(=O)/C(=C/c2ccncc2)C1 (stereo unspecified) | 74* | -303 | -24 | 87* | -9 | 45 | 82* | 97*
O=C(NCCc1ccccc1F)c1ccc2c(c1)OCCO2 | 90* | 76* | 74* | 96* | -4 | 64 | 63* | 84*
CC(C)N1C/C(=C/c2cccnc2)C(=O)/C(=C/c2cccnc2)C1 | -22 | 6 | 48 | -18 | -1 | -5 | / | /
CC(=O)CC1c2ccccc2C=C(c2ccsc2)N1c1ccc(-c2cccs2)cc1 (stereo unspecified) | 6 | / | / | 46* | -6 | 16 | -15 | -4
Cn1nc(CC(=O)NCc2ccc(C(F)(F)F)cc2)c2ccccc2c1=O | -4 | -8 | 21 | 23 | -3 | 11 | / | /
Cc1ccc(-c2cc3c(N=O)c4ccccc4c-3n[nH]2)cc1 | 61* | 69* | 73* | 84* | -3 | 42 | 37* | 86*
O=C(CCN1C(=O)/C(=C/c2ccccc2Cl)SC1=S)NNC(=O)c1ccccc1O | -9 | -13 | -1 | 13 | -9 | -23 | / | /
O=C(Nc1cccc(S(=O)(=O)N2CCOCC2)c1)c1ccc2c(=O)n3c(nc2c1)CCCCC3 | 9 | -17 | 27 | 39* | 2 | 2 | -3 | 9
CCn1c(=O)n(CC(=O)N2CCOCC2)c(=O)c2ccccc21 | 2 | / | / | 16 | / | / | / | /
SMILES | NCOA2 inhibitor | SRC1 inh | SRC3 inh | NR2F2 inh | GalR3 antagonist | LRH-1 inv ag | VP16 Luc counter | NR2F2 inh conf
N#CCC[C@H]1CC[C@]2(CCCN(Cc3ccc(Br)cc3)C2)O1 | -4 | / | / | -4 | / | / | / | /
CCOc1ccc(NC(=O)NCCCn2c(C)nc3cc(C)c(C)cc32)cc1 | -9 | -21 | 16 | 11 | -5 | 18 | / | /
COc1ccc(-n2ncc3c(N(C)C4CCCCC4)ncnc32)cc1 | 63* | 79* | 79* | 89* | -1 | 79* | 74* | 94*
CCCCCC(=O)N1CC2(CC(c3cccc(NC(=O)COc4ccc(Cl)cc4)c3)=NO2)C[C@@H]1C(N)=O (stereo partly specified) | 36 | -3 | -4 | 42* | -2 | -8 | -11 | 13
Cc1ccc(/C=C2\SC(=S)N(CCCC(=O)NNC(=O)c3ccccc3O)C2=O)cc1 | 88* | 53 | 58 | 70* | 3 | 24 | 23* | 39*
C[C@@H]1ON(C)[C@H]2C[C@H]3c4[nH]c5cccc(-c6ccccc6F)c5c4CCN3C(=O)[C@@H]12 | 1 | / | / | -19 | -5 | / | / | /
Cc1ccc(NC(=O)COc2ccccc2C(N)=O)cc1S(=O)(=O)N1CCCCCC1 | 41 | 12 | 13 | 60* | 2 | 23 | -7 | 46*
O=C(Nc1nc2cc3c(cc2s1)OCO3)C1=COCCO1 | 44 | 9 | 19 | 54* | / | -65 | -27 | 7
COc1ncc(-c2ccc(N3C(c4ccsc4)=Cc4ccccc4C3CC(C)=O)cc2)cn1 (stereo unspecified) | -23 | / | / | -8 | -7 | -13 | / | /
CC(C1=CCCCC1)c1cnn(C)c1 (stereo unspecified) | -10 | / | / | -19 | / | / | / | /
O=C(Cn1cnc2ccccc21)NCc1ccccc1 | -11 | -24 | -20 | 10 | -2 | -11 | / | /
CCOC(=O)C1(Cc2cccc(OC)c2)CCN(CC(O)CO)CC1 (stereo unspecified) | 22 | -5 | 22 | 0 | -6 | 4 | / | /
O=C(Nc1nccs1)c1cc2c(s1)CCCCC2 | 58* | -11 | 7 | 42* | -8 | -5 | -55 | -10
COc1cccc(/C=N/Nc2cc(-n3nc(C)cc3-c3ccccc3)ncn2)c1O | 12 | 5 | 39 | -8 | -11 | 1 | / | /
O=C1COc2ccc(-c3csc(=Nc4ccc(OC(F)F)cc4)n3CC3CCCO3)cc2N1 (stereo unspecified) | 20 | 2 | 15 | 6 | -3 | 22 | / | /
Cc1ccc(-n2c(Cc3cccs3)nnc2SCc2ccc(C#N)cc2)cc1 | -1 | / | / | 2 | / | / | / | /
Cn1c(COc2ccccc2O)[n+](C)c2ccccc21 | 0 | 7 | -9 | 0 | 7 | 20 | / | /
c1ccc2c(c1)Nc1ccncc1S2 | 20 | -4 | 35 | 38* | -2 | -3 | 4 | 14
COc1cc2c(cc1OC)C(c1c(Cl)cccc1Cl)=NCC2 | 22 | -32 | -50 | 72* | -5 | -3 | 12 | 58*
